Experimental data as given in the supplement of paper PMC8728848.
This excerpt belongs to a sample that is enriched for the strongest signals.

Experiments:
Assay in all cases: glycan array binding signal (z-score within array); higher = stronger binding
Settings in all cases: glycan notation: IUPAC condensed, linker removed
[1] = biological target: GlcA3S(b1-3)Gal(b1-4)GlcNAc(b1-2)Man
How it was run: (§1)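 The Consortium for Functional Glycomics database supplied 3228 glycan arrays, of which those lacking an available protein sequence were dropped. The binding signal, a within-array Z-score, was averaged across arrays of the same protein sequence and across linkers. Negative scores can be read as non-binding.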

[2] = biological target: GlcNAc(a1-4)Gal(b1-4)GlcNAc
How it was run: as §1

[3] = biological target: GlcNAc(b1-2)Man(a1-3)[GlcNAc(b1-4)][GlcNAc(b1-2)Man(a1-6)]Man(b1-4)GlcNAc(b1-4)GlcNAc
How it was run: as §1

[4] = biological target: GlcNAc(b1-2)[GlcNAc(b1-4)]Man(a1-3)[GlcNAc(b1-4)][GlcNAc(b1-2)Man(a1-6)]Man(b1-4)GlcNAc(b1-4)GlcNAc
How it was run: as §1

GlcNAc(b1-3)Fuc = biological target: GlcNAc(b1-3)Fuc
How it was run: as §1

[5] = biological target: GlcNAc(b1-3)Gal(b1-3)GalNAc
How it was run: as §1

[6] = biological target: GlcNAc(b1-3)Gal(b1-4)GlcNAc(b1-2)[GlcNAc(b1-3)Gal(b1-4)GlcNAc(b1-6)]Man(a1-6)[GlcNAc(b1-3)Gal(b1-4)GlcNAc(b1-2)Man(a1-3)]Man(b1-4)GlcNAc(b1-4)GlcNAc
How it was run: as §1

[7] = biological target: GlcNAc(b1-3)Gal(b1-4)GlcNAc(b1-3)Gal(b1-4)GlcNAc(b1-2)Man(a1-3)[GlcNAc(b1-3)Gal(b1-4)GlcNAc(b1-3)Gal(b1-4)GlcNAc(b1-2)Man(a1-6)]Man(b1-4)GlcNAc(b1-4)GlcNAc
How it was run: as §1

[8] = biological target: GlcNAc(b1-3)Gal(b1-4)GlcNAc(b1-3)Gal(b1-4)GlcNAc(b1-3)Gal(b1-4)GlcNAc(b1-2)[GlcNAc(b1-3)Gal(b1-4)GlcNAc(b1-3)Gal(b1-4)GlcNAc(b1-3)Gal(b1-4)GlcNAc(b1-6)]Man(a1-6)[GlcNAc(b1-3)Gal(b1-4)GlcNAc(b1-3)Gal(b1-4)GlcNAc(b1-3)Gal(b1-4)GlcNAc(b1-2)Man(a1-3)]Man(b1-4)GlcNAc(b1-4)[Fuc(a1-6)]GlcNAc
How it was run: as §1

GlcNAc(b1-3)GalNAc = biological target: GlcNAc(b1-3)GalNAc
How it was run: as §1

[9] = biological target: GlcNAc(b1-4)GlcNAc(b1-4)GlcNAc
How it was run: as §1

GlcNAc(b1-6)GalNAc = biological target: GlcNAc(b1-6)GalNAc
How it was run: as §1

Kdn(a2-3)Gal(b1-4)GlcNAc = biological target: Kdn(a2-3)Gal(b1-4)GlcNAc
How it was run: as §1

[10] = biological target: Man(a1-2)Man(a1-2)Man(a1-3)Man
How it was run: as §1

Man(a1-3)[Man(a1-6)]Man = biological target: Man(a1-3)[Man(a1-6)]Man
How it was run: as §1

[11] = biological target: Man(a1-3)[Man(a1-6)]Man(b1-4)GlcNAc(b1-4)[Fuc(a1-6)]GlcNAc
How it was run: as §1

[12] = biological target: Neu5Ac(a2-3)Gal(b1-3)GlcNAc(b1-2)Man(a1-3)[GlcNAc(b1-4)][Neu5Ac(a2-3)Gal(b1-3)GlcNAc(b1-2)Man(a1-6)]Man(b1-4)GlcNAc(b1-4)GlcNAc
How it was run: as §1

[13] = biological target: Neu5Ac(a2-3)Gal(b1-4)GlcNAc(b1-3)Gal(b1-4)[Fuc(a1-3)]GlcNAc
How it was run: as §1

[14] = biological target: Neu5Ac(a2-3)[Neu5Ac(a2-6)]GalNAc
How it was run: as §1

[15] = biological target: Neu5Ac(a2-6)Gal(b1-4)GlcNAc(b1-2)Man(a1-3)[Man(a1-6)]Man(b1-4)GlcNAc(b1-4)GlcNAc
How it was run: as §1

[16] = biological target: Neu5Ac(a2-6)Gal(b1-4)GlcNAc(b1-3)Gal(b1-4)GlcNAc
How it was run: as §1

[17] = biological target: Neu5Ac(a2-6)Gal(b1-4)GlcNAc(b1-3)Gal(b1-4)GlcNAc(b1-3)Gal(b1-4)GlcNAc(b1-2)Man(a1-3)[Neu5Ac(a2-6)Gal(b1-4)GlcNAc(b1-3)Gal(b1-4)GlcNAc(b1-3)Gal(b1-4)GlcNAc(b1-2)Man(a1-6)]GalNAc
How it was run: as §1

[18] = biological target: Neu5Ac(a2-6)Gal(b1-4)GlcNAc(b1-3)[Neu5Ac(a2-6)Gal(b1-4)GlcNAc(b1-6)]GalNAc
How it was run: as §1

[19] = biological target: Neu5Ac(a2-6)GlcNAc(b1-4)GlcNAc
How it was run: as §1

[20] = biological target: Neu5Ac(a2-8)Neu5Ac(a2-8)Neu5Ac(a2-3)[Gal(b1-3)GalNAc(b1-4)]Gal(b1-4)Glc
How it was run: as §1

[21] = biological target: Neu5Ac(a2-8)Neu5Ac(a2-8)Neu5Ac(a2-3)[GalNAc(b1-4)]Gal(b1-4)Glc
How it was run: as §1

[22] = biological target: Neu5Gc(a2-3)Gal(b1-4)GlcNAc
How it was run: as §1

[23] = biological target: Neu5Gc(b2-6)Gal(b1-4)GlcNAc
How it was run: as §1

B1: GS13599A-bth-520-23-520 (Bacteroides thetaiotaomicron) (protein)
chain: SEDTMDRINKDHDHTTSVASRFILADVITSTAFSNASGDINTYASSYIEYEVGVDNQLYYAEVRENEPSSSSTFNNSWNGIYSSLKNARIIIDQCGEGGRDHGNDVTRGMAEVMAAYNCALIADFFGDAPCSQAALVDEKGSPVYMTPKMDTQQEIYTQIISYLDDAIANLQKEDLADVTEQDFLYAGDADKWLKFAYGLKARYTMRLINRSSNKSADYEKVLDYVSKSFTSADDQAAFDIYDSNNINPFYGFYNSRAGFGASTSLGTKLLAYNDPRANRAFFTPIVDKKRSQVAANDPSLVPAPNGSPDQSTSKYGISAFVYAKTAPTLLMSYHELMFLKAEALCRLNRDAEDALKEAVVAGLLNAENSISIAIKELGSGLNTNSSEVITETSAGKYFDDVVKAKYAANPLQETMIQKYLAMWGASGEATETYNDFRRMKGLNENFITLTNPNNSSKFPLRYPYGNSDTAANPEVKAAYGNGDYVYSEPVWWAGGSR
glycan array binding signal (z-score) [1]: -0.448
glycan array binding signal (z-score) [2]: -0.237
glycan array binding signal (z-score) [3]: 2.52
glycan array binding signal (z-score) [4]: -1.27
glycan array binding signal (z-score) (GlcNAc(b1-3)Fuc): -0.118
glycan array binding signal (z-score) [5]: 1.12
glycan array binding signal (z-score) [6]: 1.84
glycan array binding signal (z-score) [7]: 1.66
glycan array binding signal (z-score) [8]: 0.815
glycan array binding signal (z-score) (GlcNAc(b1-3)GalNAc): -0.348
glycan array binding signal (z-score) [9]: -0.942
glycan array binding signal (z-score) (GlcNAc(b1-6)GalNAc): -0.798
glycan array binding signal (z-score) (Kdn(a2-3)Gal(b1-4)GlcNAc): 0.096
glycan array binding signal (z-score) [10]: 0.245
glycan array binding signal (z-score) (Man(a1-3)[Man(a1-6)]Man): 0.71
glycan array binding signal (z-score) [11]: 0.777
glycan array binding signal (z-score) [12]: 0.566
glycan array binding signal (z-score) [13]: -0.897
glycan array binding signal (z-score) [14]: -0.336
glycan array binding signal (z-score) [15]: 0.864
glycan array binding signal (z-score) [16]: -1.27
glycan array binding signal (z-score) [17]: 2.37
glycan array binding signal (z-score) [18]: 0.2
glycan array binding signal (z-score) [19]: 0.611
glycan array binding signal (z-score) [20]: 1.71
glycan array binding signal (z-score) [21]: -1.68
glycan array binding signal (z-score) [22]: -0.966
glycan array binding signal (z-score) [23]: -0.127
